This is a sample that favours compounds with a hit; in the whole collection about 1.6% have one here.
KCNQ2 inh – KCNQ2 (rat) channel inhibition; O88943; CHO-K1 KCNQ2, FluxOR thallium flux, 20 min; active compounds read low; B-score at 10 µM; 1.1% of 310,000 active;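 active = fluorescence ratio B-score at most minus 3 library SDs, with starting brightness B-score within 2 library SDs, cut at about -5.5 in these data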
KCNQ2 pot – KCNQ2 (rat) channel potentiation | CHO-K1 KCNQ2, FluxOR thallium flux fluorescence; active compounds read high | B-score at 10 µM | 0.54% of 310,000 active;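 active = fluorescence ratio B-score at least 3 SD of library B-scores, with initial fluorescence B-score within 3 of them, cut at about 5.3 in these data; same plate scores as AID 2156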;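 note: B-score of peak minus minimum over baseline fluorescence ratio after K+ and Tl+ stimulus; positive B-score means potentiation of KCNQ2 with more thallium influx and brighter signal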
KCNQ2 inh conf – confirmation of rat KCNQ2 potassium channel inhibitors; shares compounds with KCNQ2 inh; KCNQ2-expressing cells, thallium flux, inhibition; active compounds read low; activity change, negative = inhibition, % at 10 µM; 57% of 1,000 active; AID 493025;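 note: 0% = vehicle wells and values are ratio percent relative to vehicle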
KCNQ1 spec – human KCNQ1 activity in KCNQ2 inhibitor specificity screen | shares compounds with KCNQ2 inh | KCNQ1-expressing cells, FluxOR thallium flux fluorescence; active compounds read low | activity change, negative = inhibition, % at 10 µM | 15% of 1,000 active | AID 493026;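 active = activity change at least 3 SD of negative controls below their mean in both duplicate wells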;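 note: CHO cells stably transfected with KCNQ1 and depolarized by potassium stimulus; peak minus minimum fluorescence over baseline after thallium addition; 0% = vehicle negative control and -100% = blank without thallium stimulus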
Target sequence (P51787 whole entry, looked up): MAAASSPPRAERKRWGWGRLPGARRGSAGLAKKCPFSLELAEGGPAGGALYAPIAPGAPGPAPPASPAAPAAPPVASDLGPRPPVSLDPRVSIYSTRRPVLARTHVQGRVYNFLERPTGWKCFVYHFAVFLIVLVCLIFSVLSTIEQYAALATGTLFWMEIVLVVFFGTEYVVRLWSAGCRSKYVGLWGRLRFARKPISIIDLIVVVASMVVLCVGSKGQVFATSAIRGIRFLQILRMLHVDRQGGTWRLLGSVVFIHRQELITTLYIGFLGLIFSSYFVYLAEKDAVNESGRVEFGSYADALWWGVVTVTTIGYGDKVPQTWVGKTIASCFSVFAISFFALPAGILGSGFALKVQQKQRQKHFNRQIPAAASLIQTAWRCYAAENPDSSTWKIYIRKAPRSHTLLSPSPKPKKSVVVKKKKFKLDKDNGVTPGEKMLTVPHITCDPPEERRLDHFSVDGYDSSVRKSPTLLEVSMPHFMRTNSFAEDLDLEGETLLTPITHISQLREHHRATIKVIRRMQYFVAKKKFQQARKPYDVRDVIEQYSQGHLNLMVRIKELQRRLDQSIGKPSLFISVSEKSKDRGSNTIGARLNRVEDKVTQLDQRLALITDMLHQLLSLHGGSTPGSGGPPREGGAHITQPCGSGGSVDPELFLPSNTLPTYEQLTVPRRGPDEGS
CHO Tl ctr – counter-screen for KCNQ2 inhibitors: effect in parental CHO cells; shares compounds with KCNQ2 inh; thallium flux counter-screen; active compounds read low; activity change, % at 10 µM; 14% of 1,000 active;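 note: 0% = vehicle negative controls with stimulus buffer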
KCNQ2 inh confirm – confirmation of rat KCNQ2 potassium channel inhibitors | 49% of 550 active | AID 588531 | shares compounds with KCNQ2 inh | KCNQ2-expressing cells, automated patch clamp current | calls only at 10 µM
* marks the source's active call; other numbers are inactive results; i = inactive; . = not tested or not shown; + = active, no number. Unless noted, the rule behind the calls is not given here.

SMILES	KCNQ2 inh	KCNQ2 pot	KCNQ2 inh conf	KCNQ1 spec	CHO Tl ctr	others
CC(C)(C)OC(=O)N1CCC(c2c(C(=O)NCC3CCN(C4CCCC4)C3)cnn2-c2ccccc2Cl)CC1 (stereo not given)	i	.	.	.	.
CN(C)S(=O)(=O)c1ccc(N2CCCC2)c(C(=O)NNC(=O)c2ccc(Br)cc2)c1	-10*	-10	-24%*	i	i	KCNQ2 inh confirm=+
O=C(/C=C/c1cccc(C(F)(F)F)c1)Nc1cccc(C(F)(F)F)c1	-8.2*	-8.2	i	i	i
Cc1ccc2c(c1)c1c(n2CC(O)CNC(CO)(CO)CO)CCCC1 (stereo not given)	i	0.98	.	.	.
O=C(c1cn(-c2ccccc2)nc1-c1cccs1)N(CCO)Cc1ccccc1	-7.5*	-7.5	i	i	i
CC1CCc2c(sc(NC(=O)c3ccco3)c2C(=O)O)C1 (stereo not given)	i	1.6	.	.	.
Nc1ccccc1SSc1ccccc1N	i	.	.	.	.
COc1ccc(N(CC(=O)Nc2ccccc2OC)S(=O)(=O)c2ccc(OC)c(OC)c2)cc1	i	0.59	.	.	.
COc1ccc(N2CC(C(=O)Nc3cccnc3)CC2=O)cc1 (stereo not given)	i	0.1	.	.	.
O=C(Cc1ccccc1)NC1c2ccccc2-c2ccccc21	-6.8*	-6.8	i	i	i
Cc1cccc2nc(COc3ccc(Cl)c4cccnc34)cn12	-9.1*	-9.1	-29%*	i	i	KCNQ2 inh confirm=+
CC(C)(C)NC(=O)C(=O)NN=C1CCCCCCCCCCC1	i	1	.	.	.
CCn1c(O)c(N=Nc2ccc(Cl)c(C(=O)O)c2)c2ccccc21	i	2.8	.	.	.
CCCCN(C(=O)COC(=O)CSc1ccc([N+](=O)[O-])cc1)c1c(N)n(CCC)c(=O)[nH]c1=O	i	0.4	.	.	.
COc1ccc(NC(=O)Nc2c(O)ccc3ccccc23)cc1	i	3.8	.	.	.
COc1ccccc1C(=O)n1nc(-c2ccccc2)nc1NCc1ccco1	-8.7*	-8.7	i	i	i
O=C1CC(c2ccco2)Cc2nc(N3CCc4ccccc4C3)ncc21 (stereo not given)	-10*	-10	-27%*	i	i	KCNQ2 inh confirm=i
COC(=O)[C@@H](NC(=O)NC1CCCc2ccccc21)C(C)C (stereo not given in full)	-7.2*	-7.2	i	i	i
COc1cccc(Nc2nc(NCCO)c3ccccc3n2)c1	i	.	.	.	.
COc1cccc(-c2nc(CS(=O)(=O)CC(=O)NC3CCCc4ccccc43)c(C)o2)c1 (stereo not given)	-10*	-10	-32%*	i	i	KCNQ2 inh confirm=+
CC(Sc1nnc(Nc2ccccc2)s1)C(=O)NC1CCCc2ccccc21 (stereo not given)	i	.	.	.	.
CCC1(CC)C(=O)C2=C3C1[C@H](C(=O)OC)C=C(C(=O)OC)C[C@H]3n1c(=O)n(C)c(=O)n1[C@H]2C (stereo not given in full)	i	0.19	.	.	.
Cc1cccc2c1Sc1ccc(Cl)cc1CC2N1CCNCC1 (stereo not given)	-8.4*	-8.4	-42%*	-34%*	-28%*	KCNQ2 inh confirm=+
O=C(CN(Cc1ccc(F)cc1)C(=O)CCC(=O)Nc1ccccn1)NCc1ccc(F)cc1	i	.	.	.	.
CC(C)(C)c1cccc(OCCCSc2ncccn2)c1	-9.2*	-9.2	i	i	i
SMILES	KCNQ2 inh	KCNQ2 pot	KCNQ2 inh conf	KCNQ1 spec	CHO Tl ctr	others
Cc1sc2ncnc(SCC(=O)N3CCCCC3)c2c1C	i	2.5	.	.	.
Cc1cc(NC(=O)Nc2cccc(Cl)c2)n(-c2ccccc2)n1	i	1.1	.	.	.
Cc1ccc(C(=O)NNC(=O)CSc2nnc(C(C)C)n2C)cc1	i	0.86	.	.	.
CCOC(=O)c1cccc(NC(=O)C2CCCN(c3nnc(N4CCCC4=O)s3)C2)c1 (stereo not given)	i	2.1	.	.	.
O=C(c1cc(-c2ccccc2)nc2ccccc12)N1CCc2ccccc2C1	-7.8*	-7.8	-28%*	i	i	KCNQ2 inh confirm=+
CC(=O)c1cc(Cl)ccc1OC(=O)c1ccco1	i	1.5	.	.	.
COc1ccc(C(CNC(=O)CSc2ccc(Br)cc2C)N2CCOCC2)cc1 (stereo not given)	i	.	.	.	.
COc1ccc(NC(=O)CCc2nnc3ccc(N4CCN(c5cccc(OC)c5)CC4)nn23)cc1	i	.	.	.	.
COc1ccccc1N(CC(O)COc1ccccc1C)S(=O)(=O)c1ccccc1 (stereo not given)	i	.	.	.	.
O=C(NCC1CCN(Cc2cccc(Cl)c2)CC1)Nc1ccccc1Cl	i	1.4	.	.	.
COc1ccc(CCNC(=O)C2CCCN(S(=O)(=O)c3cc(C)ccc3OC)C2)cc1OC (stereo not given)	i	2.2	.	.	.
Cc1cc(Cl)cc(C)c1OCCNCc1ccccc1	-6.9*	-6.9	i	i	i
COc1ccc(CN2CCN(C(=O)CC(C)C)CC2)cc1Br	i	.	.	.	.
